Screening results: PubChem, National Center for Advancing Translational Sciences (NCATS)
LDHA block: inhibitors of human lactate dehydrogenase A; P00338; purified LDHA, NADH/diaphorase-resazurin fluorescence; stronger effect = lower value; activity change, % (values are at about 110 or 230 µM); 480,000 tested, 0.15% active; in the data active = activity change below about -30%; inconclusive = mostly about -25% to -30%
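LDH5 2 nM; NADH 0.06 mM, pyruvate 0.2 mM; 200 mM Tris pH 7.4, EDTA, Tween-20; 5 min RT. Detection: diaphorase 0.133 mg/mL + resazurin 37 µM, fluorescence ex540/em590 at 0 and 20 min; normalized to enzyme-free and DMSO wells.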
Apoferritin bind: candidate novel general anesthetic via apoferritin binding | Potency, µM (series often up to 77.5 µM), usual class: inhibitors | AID 485281 | 350,000 tested, 0.074% active | P02791 | apoferritin/1-aminoanthracene competitive binding, fluorescence; also: nearly all actives have a fitted effect of over 20% in size
Target sequence (P02791 2-175 limits assumed): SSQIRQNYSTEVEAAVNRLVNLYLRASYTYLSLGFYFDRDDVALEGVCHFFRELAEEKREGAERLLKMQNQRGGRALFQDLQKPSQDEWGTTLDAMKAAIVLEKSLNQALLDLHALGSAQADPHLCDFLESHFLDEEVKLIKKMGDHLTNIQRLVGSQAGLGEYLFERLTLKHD
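Steps: apoferritin (10 uM) was premixed with half-saturated 1-AMA in PBS, compounds were pin-transferred, plates stood 10 min at room temperature, fluorescence was read at 380/535 nm, and curves were fitted with a Hill equation.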
RGS4 inhibitor: human RGS4 inhibition. P49798. Transcreener GDP fluorescence polarization, RGS4-accelerated GTP hydrolysis. Potency, µM (doses to about 114 µM), most hits filed as inhibitors. 390,000 tested, 0.039% active; also: nearly all actives have a fitted effect of over 75% in size
Target sequence (P49798 whole entry, looked up): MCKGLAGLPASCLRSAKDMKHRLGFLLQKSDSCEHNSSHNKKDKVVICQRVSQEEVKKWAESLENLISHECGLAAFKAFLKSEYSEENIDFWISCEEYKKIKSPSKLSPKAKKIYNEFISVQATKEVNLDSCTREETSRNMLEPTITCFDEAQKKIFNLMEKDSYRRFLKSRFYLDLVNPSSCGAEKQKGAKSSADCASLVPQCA
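MLSMR compounds (23 nl, pin-transferred) preincubated 10 min at room temperature with a 500nM (2x) first reagent, then RGS4 at 900nM (2x) plus Transcreener GDP mix added; fluorescence polarization (620/688 nm) read before and after 90 min at 30 °C.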
AT treatment: potential ataxia-telangiectasia treatment. F2112 A-T fibroblasts, KAP-1 phosphorylation AlphaLISA; neocarzinostatin DNA damage 30 min before lysis. Potency, µM (highest dose often 57.5 µM), most hits filed as activators. 320,000 tested, 0.19% active; also: nearly all actives have a fitted effect of over 45% in size
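hTERT-immortalized A-T patient fibroblasts (F2112), 500 cells/well in OPTI-MEM, 1% FBS, got compounds for 60 min, then NCS for 30 min at 37C. Lysates were then assayed for phospho-KAP-1 by AlphaLISA (anti-pKAP1 donor, anti-KAP1 acceptor beads), 6 hr at 25C.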
A number is an active result; n = inactive; u = inconclusive; x = no result given; ! = not active in a repeat; [ ] = remark or other dose. Hits are enriched below; roughly 0.35% of the tested compounds scored in any of these assays. Unless noted, calls follow the shape of the dose curve; as a rule, active = well fitted curve in the direction sought with a large enough effect; inconclusive = small, poorly fitted or top-dose-only effect, or another doubt; inactive = no such curve, though single readings can be large; an effect the other way counts as inactive or inconclusive.

SMILES | LDHA block | Apoferritin bind | RGS4 inhibitor | AT treatment
FC(F)(F)c1cc(CCN2C(=S)NC[C@@H]2c2ccccc2)cc(C(F)(F)F)c1 | n | n | n | 35µM
CCOC(=O)N1CCC(NC(=O)c2ccc3c(c2)sc2nc(-c4cccc(OC)c4)cn23)CC1 | x | n | x | n
COC(=O)C1=CN(Cc2ccc(OC)cc2)C=C(C(=O)OC)C1c1cc(OC)c(OC)c(OC)c1 | n | n | n | u
Cc1c(NC(=O)c2cnn3c(C(F)(F)F)cc(-c4ccco4)nc23)c(=O)n(-c2ccccc2)n1C | n | n | u | 16µM
CCc1nc(N2CCCC(C)C2)c2oc3ccccc3c2n1 (stereo not drawn) | n | n | u | 40µM
Cc1ccc(-c2csc(NC(=O)C3CCN(S(=O)(=O)c4cccs4)CC3)n2)cc1 | n | n | n | n
C[n+]1cnn2c1SCC1(COC1)C2 | -58 | n | n | n
Cc1nc(Nc2nc(C(C)C)cc(=O)[nH]2)nc2c(C)cccc12 | n | x | x | x
O=C(Nc1ccc(OC(F)F)cc1)c1nc(S(=O)(=O)Cc2ccc(F)cc2)ncc1Cl | n | x | x | x
CC(C(=O)Nc1ccc2c(c1)OCO2)N(C)CC(=O)Nc1ccccc1Cl (stereo not drawn) | n | x | n | n
Cc1ccccc1C(=O)Nc1nnc(CC(=O)N/N=C/c2ccco2)s1 | n | n | n | 16µM
O=C(CNC(=O)c1cccc(Br)c1)N/N=C/c1ccc[nH]1 | n | u | n | n
CC(C)c1cccc(C(C)C)c1NC(=O)C1CC=CCC1 (stereo not drawn) | -32 | x | x | x
CCc1ccc(C(=O)Nc2sc(C)c(C)c2C#N)cc1 | n | x | x | x
O=C(CN1CCN(c2ccccn2)CC1)N1N=C(c2cc3ccccc3o2)CC1c1ccco1 (stereo not drawn) | n | x | x | x
CCOc1ccc2c(c1)C(NC(C)=O)C(=O)N2CCOc1ccccc1 (stereo not drawn) | n | x | x | x
CC12CCC(C(=O)NNc3ccc([N+](=O)[O-])cc3)(OC1=O)C2(C)C (stereo not drawn) | n | n | n | 10µM
CCCN1CCC2(CC1)Oc1c(OC)cccc1C1CC(c3ccc4c(c3)OCO4)=NN12 (stereo not drawn) | n | x | x | x
Cc1occc1-c1nnc(-c2cc([N+](=O)[O-])cc([N+](=O)[O-])c2)o1 | n | 22.4µM | n | n
CN(C)c1cc(Nc2ccc(O)cc2)c([N+](=O)[O-])c2nonc12 | n | n | n[11.4 µM] | 7.08µM
S=c1[nH]nc(-c2cc(-c3ccccc3)n[nH]2)n1/N=C/c1ccc(Br)s1 | -43 | n | u | n
CC(=O)Nc1ccc(NC2=C(Cl)C(=O)c3ccccc3C2=O)cc1 | n | n | n | 3.2µM
O=C1C(SCCO)=C(SCCO)C(=O)c2ccccc21 | n | x | 3.36µM | n
COc1ccc(C(=O)N2CCN(C3CCN(Cc4ccccc4)CC3)CC2)cc1OC | -40 | n | n | n
Cc1ccc(C(=O)Nc2ccc3oc(-c4ccncc4)nc3c2)cc1 | n | x | x | x
SMILES | LDHA block | Apoferritin bind | RGS4 inhibitor | AT treatment
Cc1cc(C)cc(OCC(=O)N2CCCCCC2)c1 | n | u | n | n
CCC(C)NC(=O)c1cn(CCOC)c(=O)c2c1c1ccccc1n2C (stereo not drawn) | n | n | n | 8.9µM
COc1ccc(C(=O)/C(C#N)=C\c2ccc(OC(F)F)c(OC)c2)cc1 | n | x | x | x
Cc1cc([N+](=O)[O-])ccc1NCc1ccccc1 | n | 11µM | n | n
Cc1cccc(NCc2ccc([N+](=O)[O-])s2)c1 | n | 16µM | n | n
CCCn1cnc2nc(CSc3ccccc3NC(=O)c3ccccc3C)cc(=O)n21 | n | x | x | x
CCCCCC(=O)N1C[C@@H](n2cc(C3CC3)nn2)[C@H](O)C[C@@H]1c1ccc(C)cc1 | -32 | x | x | x
O=C(NC12CC3CC(CC(C3)C1)C2)c1cccnc1 | n | u | n | n
CSc1ccccc1NC(=O)CN(C)C(C)C(=O)NCc1ccc2c(c1)OCO2 (stereo not drawn) | -47 | x | n | n
CNC(=O)c1[nH]cnc1C(=O)N[C@@H](C)C(=O)OCc1ccccc1 | n | n | n | 45µM
N=c1oc2c3c4c(cc2cc1C(=O)Nc1ccccc1)CCCN4CCC3 | n | n | n | 16µM
CC(C)Oc1ccc2c(-c3ccccc3)cc(=O)oc2c1 | n | x | x | x
O=C(OCC(=O)N(Cc1ccccc1)Cc1ccccc1)c1ccc2ccccc2n1 | -37 | x | x | x
CCCn1nc(NC(=O)c2cccs2)c2cc3cc(OC)ccc3nc21 | n | n | n | u
COc1ccc(/C=C/c2ccccc2)cc1C1C2C=CCC(C)C2C(=O)N1Cc1ccccc1 (stereo not drawn) | x | n | n | x
CSc1ncccc1C(=O)Nc1ccc2c(c1)OCCO2 | n | x | n | 28.2µM
CN(C)S(=O)(=O)c1cccc(NC(=O)c2ccc3nccnc3c2)c1 | n | n | n | 16µM
O=C(CSc1nnc(-c2cccc(S(=O)(=O)N3CCCC3)c2)n1-c1ccccc1)Nc1ccc2c(c1)OCO2 | n | x | x | x
CCc1ccccc1NC(=O)Cn1cnc2c(cnn2-c2cc(Cl)ccc2C)c1=O | n | x | x | x
N#Cc1nc(-c2ccccc2Cl)oc1N1CCOCC1 | -32! | n | n | n
COc1ccc(-c2cc(=O)c3cc(OC(=O)C(C)(C)C)ccc3o2)cc1 | -32 | x | x | x
COc1ccc(-c2cc(C(=O)N3CCCCC3)c3cccc(C)c3n2)cc1 | n | x | x | x
Cc1ccc(-c2cnc(-c3ccccc3C(=O)OCC(=O)NCCC#N)o2)cc1 | n | x | x | x
CC(C)C[C@H](NC(=O)c1[nH]cnc1C(=O)Nc1ccccc1)C(=O)OC(C)(C)C | n | u | n | 32µM
COc1cccc(CN2C(=O)c3cccc(N)c3C2=O)c1 | n | n | n | 25.1µM
SMILES | LDHA block | Apoferritin bind | RGS4 inhibitor | AT treatment
COc1cccc(C(=O)Nc2c(C(=O)N3CCN(Cc4ccccc4)CC3)oc3ccccc23)c1 | n | x | x | x
O=C1NC(=Nc2ccccc2)CS1 | n | n | n | 11µM
O=C(O)C(c1ccccc1)N1C(=O)/C(=C\c2ccc(-c3ccccc3Cl)o2)SC1=S (stereo not drawn) | -30 | n | u | n
CC(=O)N(c1ccc(N(C(C)=O)S(=O)(=O)c2cccs2)cc1)S(=O)(=O)c1cccs1 | -88 | n | n | n
COCCN(C(=O)C1CCN(C(=O)c2ccccc2C)CC1)c1c(N)n(CC(C)C)c(=O)[nH]c1=O | -47.4 | x | n | n
N#Cc1c(N2CCN(C(=O)C(=O)N3CCCC3)CC2)nc(-c2ccco2)c2c1CCCC2 | n | x | x | x
Cc1ccc(NC(=O)c2cc3ccccc3oc2=N)cc1 | n | n | n | u
CCCCC/C=C\C/C=C\C/C=C\CC1OC1CCCC(=O)O (stereo not drawn) | x | n | 38µM | x
CCCCC[C@H](O)/C=C/[C@H]1[C@H](O)CC(O)[C@@H]1C/C=C\CCCC(=O)O (stereo partly drawn) | x | n | 27µM | x
Cc1cc(N2CCN(C(C(=O)O)c3c[nH]c4ccc(Cl)cc34)CC2)nc2ccccc12 (stereo not drawn) | n | x | x | x
O=C(NCc1ccccc1CN1CCOCC1)c1cc(-c2ccco2)nc2ccccc12 | n | x | x | x
COc1cccc(-c2nc(-c3ccccc3)c(-c3ccccc3)[nH]2)c1OCC(=O)O | n | n | n | n
CCN(CC)c1ccc2c(C)cc(=O)oc2c1 | n | x | n | 32µM
C(=C1/CCCC2=C1Nc1ncnn1C2c1ccccc1)/c1ccccc1 (stereo not drawn) | x | u | x | 39.8µM
